Most compounds without a hit are left out; they make up all but 2% or so of the library.
ABHD5-PLIN5 inh: inhibitors of human ABHD5-perilipin-5 interaction. AID 602281. inhibition, % at 4 µM. 360,000 compounds, 0.78% hits. Q00G26+Q8WTS1. Split G. princeps luciferase complementation, luminescence, 4 h;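 active means inhibition above the mean inhibition across every tested compound plus 3 SD, cut at about 22% in these data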;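 further: 0% = DMSO only wells and the 100% control is not disclosed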
NOD2-RIPK2 inh: blocks binding of human NOD2 to RIPK2; CHO BLA complementation NOD2-RIPK2, CCF4 ratio; inhibition, % at 4.98 µM; 360,000 compounds, 0.38% hits; AID 624267; in the data active means inhibition above about 21%;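 further: 0% = vehicle only and 100% = reference blocker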
Exocytosis inh: lytic granule exocytosis inhibition. TALL-104 LAMP-1 surface exposure, flow cytometry; cells stimulated with thapsigargin and PMA. inhibition, % at 10 µM. 360,000 compounds, 0.66% hits;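 active means inhibition above about 55%, limit read from the data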
B2AR ag: human beta-2 adrenergic receptor agonism by FAP. Am2.2-beta2AR cells, FAP receptor internalization, flow cytometry. response, % (test concentration not listed). 340,000 compounds, 0.43% hits. AID 504454;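 active means response above a set limit, near 3 SD of response in nonfluorescent compounds, cut at about 42% in these data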
TLR4-MyD88 BLA: blocks binding of human TLR4 to MyD88 | O00206+Q99836 | HeLa CL3-4 TLR4/MyD88 BLA complementation, FRET ratio | inhibition, % at 8.4 µM | 200,000 compounds, 0.18% hits | AID 861; in the data active means inhibition above about 25%;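 further: 0% = vehicle and 100% = reference inhibitor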
TLR9-MyD88 block: TLR9-MyD88 interaction inhibition; 340,000 compounds, 0.21% hits; Q9NR96+Q99836; AID 504734; inhibition, % at 4.98 µM; CHO BLA complementation TLR9-MyD88, CCF4 FRET ratio;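 active means inhibition above the mean over all tested compounds plus 3 SD, cut at about 21% in these data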;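 further: 0% = DMSO only wells and 100% = clavulanate BLA inhibitor control wells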
ABHD5-PLIN5 conf: ABHD5-PLIN5 interaction inhibition, confirmed; inhibition, % at 4 µM; 2,200 compounds, 67% hits; AID 651612; shares compounds with ABHD5-PLIN5 inh; biochemical ABHD5-PLIN5 interaction, luminescence; in the data active means inhibition above about 23%;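 further: 0% = DMSO vehicle wells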
HNF4 split-luc: counter-screen for ABHD5-PLIN5 inhibitors: HNF4 split-luciferase; 2,200 compounds, 77% hits; inhibition, % at 4 µM; shares compounds with ABHD5-PLIN5 inh; HNF4 dimerization, luminescence, biochemical; AID 651674;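 active means mean inhibition across replicate wells exceeding the computed hit threshold, cut at about 13% in these data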;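 further: light from luciferase halves that rejoin when HNF4 fusion proteins dimerize; 0% = DMSO only wells and the 100% control is not given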
Target sequence (P41235 whole entry, looked up, the tested form may be a part): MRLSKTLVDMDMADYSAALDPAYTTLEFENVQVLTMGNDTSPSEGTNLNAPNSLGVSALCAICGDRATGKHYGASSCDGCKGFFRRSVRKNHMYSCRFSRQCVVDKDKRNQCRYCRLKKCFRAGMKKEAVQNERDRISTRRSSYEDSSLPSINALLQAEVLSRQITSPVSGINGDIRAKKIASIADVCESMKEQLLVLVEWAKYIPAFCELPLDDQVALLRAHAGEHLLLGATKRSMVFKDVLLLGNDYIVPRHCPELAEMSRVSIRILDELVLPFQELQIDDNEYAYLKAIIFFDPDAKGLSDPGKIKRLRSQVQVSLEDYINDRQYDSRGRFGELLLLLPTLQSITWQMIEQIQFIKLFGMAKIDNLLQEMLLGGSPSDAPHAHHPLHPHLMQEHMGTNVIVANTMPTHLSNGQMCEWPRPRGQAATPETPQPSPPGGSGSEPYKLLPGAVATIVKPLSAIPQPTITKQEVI
* marks the source's active call; other numbers are inactive results; nt = no result given.

SMILES	ABHD5-PLIN5 inh	NOD2-RIPK2 inh	Exocytosis inh	B2AR ag	TLR4-MyD88 BLA	TLR9-MyD88 block	ABHD5-PLIN5 conf	HNF4 split-luc
CCOC(=O)/C(=C\c1ccc(Cl)cc1)c1nc2sc(C)c(C)c2c(=O)[nH]1	46*	6	13	51*	7	7	99*	77*
Cc1cc2nc(NC(=O)C3(C)CCN(C)C3)[nH]c2cc1C (configuration not stated)	-1	-5	-3	nt	nt	nt	nt	nt
C#CCNC(=O)C1=C[C@H](C2CCCCC2)[C@@H](CCCO)[C@H](OCC)O1	101*	-11	43	3	-16	1	3	1
CCCc1nc(C)c2c(=O)[nH]c(-c3cc(S(=O)(=O)N4CCN(CC)CC4)ccc3OCC)nn12	62*	-1	4	1	nt	-6	68*	29*
Cn1nnc(NC(=S)NC(=O)/C=C/c2ccco2)n1	24*	5	2	2	nt	1	5	5
O=C(CC(Nc1ccccc1Cl)C(=O)O)c1ccccc1 (configuration not stated)	83*	7	32	13	0	-4	29*	97*
NS(=O)(=O)c1cccc(NC(=O)COC(=O)c2ccc(S(=O)(=O)N3CCOCC3)cc2)c1	1	-5	0	-6	nt	7	nt	nt
CCN(CC(=O)Nc1ccc2c(c1)OCCO2)C(=O)C(C)Oc1ccc(F)cc1 (configuration not stated)	4	-8	-5	4	nt	6	nt	nt
COc1ccc(/C=C/C(=O)c2ccccc2)cc1Cn1nnc2ccccc21	31*	1	13	2	6	2	73*	66*
O=C1S/C(=C/c2ccc(N3CCOCC3)o2)C(=O)N1Cc1c(F)cccc1Cl	25*	-12	106*	-645	9	13	23*	36*
COc1ccc(OC(=O)c2cccc([N+](=O)[O-])c2)c(C(=O)/C=C/c2cccs2)c1	42*	-1	2	20	-7	-9	57*	53*
CC(C)C[C@H]1CNC(=O)C(=O)N1CC1CCN(CC2CCC(C(C)(C)C)CC2)CC1 (some centres not stated)	2	-14	-2	2	nt	-5	nt	nt
Cc1nc([N+](=O)[O-])c(Sc2nc3ccc([N+](=O)[O-])cc3[nH]2)n1Cc1ccccc1	28*	7	7	8	-8	10	45*	38*
CC1CN(c2cc(=O)n(-c3ccccc3)c(=O)[nH]2)CC(C)O1 (configuration not stated)	36*	2	-5	0	-6	13	3	0
CC(=O)OCC1=C(C(=O)O)N2C(=O)C(NC(=O)c3ccc(COc4c(C)cccc4Cl)o3)C2SC1 (configuration not stated)	25*	3	-3	1	-1	10	18	17*
COc1ccc(N2C(=O)c3ccccc3NC(=O)C2C(=O)NCCc2ccccc2F)cc1 (configuration not stated)	-4	-5	17	nt	nt	nt	nt	nt
Cc1ccc(-c2ccc(CCC(=O)O)o2)cc1	28*	-17	0	7	-6	-4	13	44*
OC[C@@H]1CN(CCN2CCOCC2)C[C@H](n2cnc3c(N4CCOCC4)ncnc32)O1	-1	-5	-22	nt	nt	nt	nt	nt
O=[N+]([O-])c1ccccc1S(=O)(=O)Nc1ccc(S(=O)(=O)N2CCCC2)cc1	33*	3	-3	1	nt	-10	34*	48*
CN1CCN(C2=Cc3ccc(Cl)cc3Sc3ccc(F)cc32)CC1	29*	-7	16	18	-8	8	19	1
CN(C)CCCN(C(=O)COc1ccccc1)c1nc2ccc(F)cc2s1	6	8	0	-3	3	5	nt	nt
COc1ccc(NC(=S)N2CCN(Cc3ccco3)CC2)c(OC)c1	23*	6	-4	3	-6	-3	3	14*
O=C(O)c1ccc(N/N=C/c2cn(Cc3ccc(F)cc3)c3ccccc23)cc1	-1	0	1	28	nt	0	nt	nt
O=c1c2ccccc2nc2n1CCc1ccc(Br)cc1-2	-6	-13	-8	nt	nt	nt	nt	nt
O=C1N/C(=N/O)S/C1=C/c1cccc([N+](=O)[O-])c1	3	3	0	3	4	0	nt	nt
SMILES	ABHD5-PLIN5 inh	NOD2-RIPK2 inh	Exocytosis inh	B2AR ag	TLR4-MyD88 BLA	TLR9-MyD88 block	ABHD5-PLIN5 conf	HNF4 split-luc
COc1cccc(N2[C@@H](CC(C)=O)c3ccc(/C=C/C(C)=O)cc3S2(=O)=O)c1	32*	2	3	5	nt	-1	65*	57*
CN(C)c1ccc(-c2ccnc3c2CC(C)(C(=O)NCC2CCOCC2)O3)cc1 (configuration not stated)	5	4	2	nt	nt	nt	nt	nt
Cc1ccc(C2(C)NC(=O)N(CC(=O)NCc3ccccc3Cl)C2=O)cc1 (configuration not stated)	-7	8	5	-2	nt	0	nt	nt
COc1cc(OC)cc(-c2c(C#Cc3ccsc3)c3cc(-c4ccc5c(c4)OCO5)ccc3n2C)c1	98*	10	-1	-3	nt	-2	6	1
Cc1ccc(N/C=C(\C2OC(=O)c3ccccc32)[N+](=O)[O-])c(C)c1 (configuration not stated)	54*	0	-3	-7	11	nt	9	34*
CC1CCN(C(=O)c2ccc(S(=O)(=O)NCc3ccco3)cc2)CC1	24*	-4	-5	4	nt	3	0	7
O=C(CC1Sc2ncnn2C1=O)Nc1ccccc1 (configuration not stated)	27*	4	6	13	-5	4	11	47*
O=C(/C=C/c1ccc(Cl)cc1)c1cccnc1	80*	4	3	-9	8	0	96*	100*
COc1ccccc1-c1csc(C(NC(C)=O)c2ccccc2)n1 (configuration not stated)	2	-5	0	nt	nt	nt	nt	nt
COc1ccc(C)cc1NC(=O)c1ccccc1N(C)S(=O)(=O)c1ccccc1	-9	3	29	16	nt	13	nt	nt
COc1cccc(/C=C/c2[nH]c(=O)[nH]c(=O)c2[N+](=O)[O-])c1O	32*	6	-6	-5	nt	-10	78*	80*
O=C1C=CC(n2cc(F)c(=O)[nH]c2=O)O1 (configuration not stated)	31*	-1	-3	nt	nt	6	42*	33*
Cc1ccc(N2CC(C(=O)OCC(=O)NNC(=O)c3ccccc3)CC2=O)cc1 (configuration not stated)	7	-9	4	-1	nt	-9	nt	nt
CN(C)CCCN(C(=O)COc1ccc(Cl)cc1)c1nc2ccc(F)cc2s1	27*	7	34	2	4	6	13	3
CN1CCN(S(=O)(=O)c2cccc(C(=O)N(C)CC(=O)Nc3ccc(Cl)c(Cl)c3)c2)CC1	6	-8	-1	1	nt	4	nt	nt
CCOc1ccc(N(CC(=O)NC2CCC(C)CC2)S(=O)(=O)c2c(C)noc2C)cc1 (configuration not stated)	9	-8	0	-5	nt	-1	nt	nt
COc1ccc(CN2[C@@H](CC(C)=O)c3ccc(/C=C/C(C)=O)cc3S2(=O)=O)cc1	35*	1	4	9	nt	-3	70*	62*
